Compound activity: PubChem BioAssay, National Center for Advancing Translational Sciences (NCATS)
Rows were chosen to be rich in hits. Some 13% of all compounds tested hit in one or more screens of this group.
HCMV antiviral: human cytomegalovirus inhibition; 410,000 compounds, 4.5% hits; activity change, negative = inhibition, % at 57.5 µM; HFF cells, HCMV-luciferase reporter, 72 h; stronger effect = lower value; AID 1259415; in the data active = activity change below about -60%; inconclusive = no clear call, values can overlap the other calls; inactive = above about -39%
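Steps: HFFs plated, 16 h 37C; compounds added; HCMV-luciferase added to MOI 1 PFU/cell; 72 h 37C; OneGlo reagent, 5 min room temperature; luminescence read, normalized to controls.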
Pf growth 48h: P. falciparum growth inhibition at 48 hours (one generation); P. falciparum luciferase growth in erythrocytes, 48 h; Potency, µM (doses to about 28.7 µM), without a hit: at the top dose activity change, negative = inhibition, usual class: inhibitors; 310,000 compounds, 5.9% hits; note: potency is the fitted concentration of half-maximal effect
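A one-generation exposure of luciferase-tagged malaria parasites in RPMI 1640/Albumax erythrocyte culture, 37 C and 5% CO2. Inhibition is inferred from decreased luminescence after adding detection reagent.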
Pf growth 96h: P. falciparum growth inhibition at 96 hour, primary screen for plastid delayed-death inhibitors | Potency, µM (top dose mostly 28.7 µM), for inactives: at the highest dose activity change, negative = inhibition, most hits filed as inhibitors | P. falciparum luciferase reporter growth, 96 h | 320,000 compounds, 6.9% hits; note: potency is the fitted concentration of half-maximal effect
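Plates of compound plus infected erythrocytes (2% hematocrit, 0.05% parasitemia final) incubate 96 hours, 37 C, 5% CO2. Detection reagent added; reduced luminescence from the parasites' luciferase reporter flags inhibition.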
HCV inh: HCV inhibition; Huh7.5.1 HCVcc-Cre infection, luciferase reporter, 44 h; Potency, µM (top dose mostly 41.8 µM), for the others: top-dose activity change, negative = inhibition, most hits filed as inhibitors; 340,000 compounds, 3.4% hits; AID 651820; note: potency is the fitted concentration of half-maximal effect
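Seed cells (1,000/well) for 4 h; treat with compound and infect with HCVcc-Cre, moi about 0.5. Incubate 44 h, then detect luciferase activity.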
An asterisk follows results filed as active; ? = inconclusive; . = no result given; ! = not confirmed by another sample; [ ] = dose if it differs, or a comment. Unless noted, calls come from the whole dose curve; as a rule, active = well fitted inhibition curve with a large enough effect; inconclusive = small, poorly fitted or top-dose-only effect, or another doubt; inactive = no such curve, though single readings can be large or run the other way. % is set by controls: 0 for no effect and ±100 for the full control effect.

SMILES | HCMV antiviral | Pf growth 48h | Pf growth 96h | HCV inh
Cc1cccc(N2C(=O)C(CC(=O)Nc3cccc(F)c3)N(Cc3cccs3)C2=O)c1 (configuration not stated) | -35 | . | . | .
CC(=O)c1cccc(Nc2cc(C)nc3ccc(C)cc23)c1 | -8 | 4.1µM* | ? | ?
CCCSc1ccc([C@H]2N[C@@](CC(C)C)(C(=O)OC)[C@H]3C(=O)N(CC)C(=O)[C@@H]23)cc1 | 6 | . | . | ?
COc1cc(OC)c(NS(=O)(=O)c2c(C(=O)N3CCCCCC3)c(C)n(C)c2C)cc1Cl | -15 | . | . | .
CCOC(=O)N1CCC(NS(=O)(=O)c2cc(Br)cc3c2N(C(=O)CC)CC3)CC1 | -105* | 8.3µM* | -2% | -27%
O=C(O)c1ccccc1Nc1cccc(C(F)(F)F)c1 | 11 | -11% | 2.4µM*! | 0%[8.37 µM]
COc1cc(NC2c3ncccc3C(=O)N2Cc2ccco2)cc(OC)c1 (configuration not stated) | 40 | ? | 3.7µM* | 1%
O=C(Nc1ccc(S(=O)(=O)NC2=NCCCCC2)cc1)c1ccc(C(F)(F)F)cc1 | -67* | 66% | ? | ?
Cc1ccc(Nc2nc3ccccc3c(=O)s2)cc1C | -73* | 6% | -21% | 9%
COCC1CCN(C(=O)c2cc(COc3ccc4ncccc4c3)on2)CC1 | -75* | 27% | ? | 1.1µM*
CCN(CC)C(=O)C1=C(C)Nc2nc3ccccc3n2C1c1ccc(Br)cc1 (configuration not stated) | -4 | . | . | .
CCCc1cc(=O)n2nc(N3CCC(C(=O)N4CCN(c5cccc(OC)c5)CC4)CC3)sc2n1 | -70* | ? | -6% | ?
COCc1cccc(-c2cccc3c2COCC(=O)N3Cc2ccccc2)c1 | -5 | . | . | .
O=S(=O)(CCSc1nc2ccccc2o1)c1nc2ccccc2s1 | 32 | 13µM* | ? | 11µM*
CC(=O)c1cccc(S(=O)(=O)N2CCN(c3nc4cc(C)cc(C)c4cc3C#N)CC2)c1 | 4 | ? | -24% | 13µM*
O=C(NC1CCCCCC1)c1ccc(CN2CCOCC2)cc1 | 18 | 54% | 10µM* | 2%
CC(C)c1cc2c(cc1S(=O)(=O)O)[C@@]1(C)CCC[C@@](C)(C(=O)O)[C@@H]1CC2 | . | 13% | -5% | .
CCc1ccc(CNC(=O)c2ccc(NC(=O)N3CC(C)Sc4ccccc43)cc2)cc1 (configuration not stated) | 27 | . | . | .
CCc1ccc(NC(=O)c2ccc(F)c(S(=O)(=O)NCCc3ccc(OC)c(OC)c3)c2)cc1 | -83* | . | . | .
CC1=C(C(=O)NCc2ccccc2Cl)C2(CCCCCC2)OC1=O | 0 | . | . | .
Fc1cccc(F)c1/C=N/NC(=S)Nc1cccnc1 | ? | 490% | 34% | ?
COc1cc2c(cc1OC)[C@H]1C(=O)c3ccc4c(c3O[C@H]1CO2)C[C@@H](C(C)(C)O)O4 | -21 | . | . | ?
CC(=O)Oc1ccc(N(C(C)=O)S(=O)(=O)c2ccccc2)c2ccccc12 | -17 | . | . | .
Cc1nn(C)cc1NC(=O)CC12CC3CC(CC(C3)C1)C2 | 64 | 7% | 31% | -2%
O=C(CNc1cc(S(=O)(=O)N2CCCC2)ccc1OCC(F)(F)F)Nc1cccc(C(F)(F)F)c1 | -69* | ? | 13µM* | 11µM*
SMILES | HCMV antiviral | Pf growth 48h | Pf growth 96h | HCV inh
CCCCCc1ccc(OCCC[n+]2ccccc2)c(CCCCC)c1 | -99* | 1.9µM* | ? | 10µM*
Nc1nc(NCC2CCCO2)nc(Nc2ccc(Cl)cc2)c1[N+](=O)[O-] (configuration not stated) | -69* | ? | ? | -10%
COc1cc(CN2CCN(Cc3ccco3)CC2)cc(OC)c1 | 17 | 25% | 2.1µM* | 15%
CCOC(=O)C(C(=O)Nc1cccc(C)n1)C1CCCCC1 (configuration not stated) | 36 | . | . | -12%
CCc1nn(CC(=O)N2CCN(c3cccc(C)c3C)CC2)c(=O)c2cc3sccc3n12 | -19 | . | . | .
Cc1cccc(C)c1Nc1nnc(SCC(=O)NCc2cccs2)s1 | -10 | -4% | ? | 23%
COc1cc(OC)cc(C2=Cc3ccc(OC)cc3C(CC(C)=O)N2c2ccc(-c3cccs3)cc2)c1 (configuration not stated) | -83* | . | . | .
CN1C2CCC1/C(=C\c1ccc(F)cc1)C(=O)/C2=C/c1ccc(F)cc1 | -103* | 0.83µM* | -3% | ?
O=C(NCCCCCCNC(=O)c1ccccc1O)c1ccccc1O | -79* | 8.3µM* | ? | 10µM*
CC(Oc1ccc(Cl)cc1Cl)C(=O)N(C)c1ccccc1 (configuration not stated) | -67* | -18% | ? | 0%
CCC1CCC(C(=O)NC(CCSC)C(=O)NCCN(CC(C)C)CC(C)C)CC1 (configuration not stated) | -34 | -26% | 15µM* | 15%
Cc1c(Cl)cccc1NC(=O)CCS(=O)(=O)c1ccc2c(c1)CC(C)N2C(=O)C1CC1 (configuration not stated) | -30 | . | . | .
CCN(Cc1ccccc1)C1CCN(Cc2ccccc2)CC1 | . | ? | 0% | -35%
COc1ccc(Cl)cc1NC(=O)c1cc(S(=O)(=O)N2CCc3ccccc32)cn1C | 4 | . | . | .
O=c1c(F)cn(C2CCCO2)c(=O)n1Cc1c(Cl)cccc1Cl (configuration not stated) | -11 | . | 13µM* | .
CN=C1SC(CC(=O)Nc2sc(C)c(C)c2C(=O)OC)C(=O)N1C (configuration not stated) | -12 | -82% | ? | ?
COC(=O)c1ccccc1C(=O)N(Cc1cccnc1)CC1CCCN(C2CCCCC2)C1 (configuration not stated) | -26 | ? | 13µM* | 11%
CC(=O)NCCC(=O)Nc1sc2c(c1-c1nc3ccccc3[nH]1)CCCC2 | -16 | ? | ? | 11µM*
O=C(CS(=O)(=O)Cc1ccccc1)Nc1ccccn1 | -102* | 28% | 23% | -6%
Cc1cc(C2=NNC(=Nc3ccc(S(=O)(=O)N4CCOCC4)cc3)SC2)c(C)n1C | -22 | 1% | -18% | ?
Cn1c(=O)oc2cc(S(=O)(=O)N3CCC(C(=O)N4CCN(c5ccc(F)cc5)CC4)CC3)ccc21 | -61* | ? | 63% | 14%
CCCCCC(=O)N/N=C(\C)c1ccccn1 | -99* | 1.7µM* | ? | ?
CCn1c(CSc2nnc(-c3ccncc3)n2CCOC)nc2cc(C(=O)O)ccc21 | -24 | 9% | -3% | 5%
COc1cccc(OCC(=O)O)c1 | 30 | 71% | 24% | 10%
CCc1nn(CC(=O)NCCc2ccc(OC)c(OC)c2)c(=O)c2cc3occc3n12 | -5 | . | . | .
SMILES | HCMV antiviral | Pf growth 48h | Pf growth 96h | HCV inh
CCN(CC)C(=O)c1ccc(NC(=O)Cn2nc(-c3ccc(C)cc3)c3ccccc3c2=O)cc1 | 6 | . | . | .
CC(C)Cc1ccc(/C=C/C(=O)NC2CC2)cc1 | 7 | ? | 2.1µM* | 15%
CCn1cc(C(=O)NCCc2ccc(C)cc2)c(=O)c2cc(S(=O)(=O)N3CCc4ccccc4C3)ccc21 | 9 | . | . | .
COc1ccc(C)cc1NC(=O)c1cc(S(=O)(=O)NC2CCCCCC2)ccc1F | -34 | . | . | .
COc1cccc(Cc2nc3ccccc3nc2SCC(=O)NCCc2ccccc2)c1 | -21 | . | . | .
Cc1cccc(OCC(=O)Nc2c(C(=O)N3CCN(c4ccccc4)CC3)oc3ccccc23)c1 | -33 | . | . | .
CCOc1cc(C(=O)NCC(c2ccc(N(C)C)cc2)N2CCOCC2)cc(OCC)c1OCC (configuration not stated) | -62* | . | . | .
